Only some compounds are listed: those with a hit (about 3.9% of all), similar ones and a draw of the others.
Peg3 prom inh: Peg3 promoter-driven luciferase inhibitors, primary screen, cell-based, HeLa, luciferase luminescence; AID 588405, 2011; HeLa PEG-Prom luciferase reporter, overnight; inhibition, % at 20 µM; hit rate 1.7% among 360,000;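 active means inhibition of at least 50% at 20 µM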
TWEAK-Fn14 inh: inhibitors of TWEAK-Fn14 signaling, primary screen, luciferase reporter cells, uHTS | TWEAK-stimulated Fn14 reporter cells, luciferase luminescence, 8 h | inhibition, % at 10 µM | hit rate 2% among 360,000 | AID 1159606, 2016; in the data active means inhibition above about 50%
CF NFkB inh: inhibitors of PAF-induced NF-kB signaling, primary screen, cell-based, GFP fluorescence, uHTS; hit rate 0.86% among 360,000; inhibition, % at 5 µM; KKLEB NF-kB-GFP reporter, GFP fluorescence overnight;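 active means at least 50% inhibition at 5 µM, scaled per plate between neutral and stimulator controls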;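 further: PAF is a Pseudomonas aeruginosa culture filtrate used as stimulus; plate controls were PAF-stimulated DMSO wells for no effect and unstimulated DMSO wells for full effect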
HIF-2a inh: HIF-2a reporter inhibitors, primary screen, luminescence, 786-0 RCC cells; 786-0 RCC cells HIF-2a reporter, luciferase luminescence, overnight; inhibition, % at 18.8 µM; hit rate 0.72% among 360,000; AID 624352, 2012;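 active means inhibition of the luminescence signal of 40% or more relative to plate controls, in a single-dose primary screen at 18.75 µM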
TROY NFkB inh: inhibitors of TROY-driven NF-kB signaling, primary screen, Q293 LMP1-TROYcd cells, NF-kB luciferase, uHTS; Q293 LMP1-TROYcd NF-kB luciferase reporter, 4 h; inhibition, % at 10 µM; hit rate 0.98% among 360,000; AID 1347056, 2019;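 active means compounds whose plate-normalised and pattern-corrected inhibition of the luciferase reporter signal at the single screening dose is 50% or more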
KKLEB tox: cytotoxicity in KKLEB CF airway cells, primary screen, cytotoxicity control for CF NF-kB inhibitor project, cell-based, uHTS, fluorescence assay plates. AID 602141, 2011. hit rate 0.36% among 360,000. KKLEB CF airway cells viability, ATPlite luminescence, overnight; active compounds read low; cells stimulated with P. aeruginosa culture filtrate. activity change (cytotoxicity), % at 5 µM;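 active means corrected activity change at or below -50% at 5 µM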
Mdm2 MdmX conf: retested Mdm2-MdmX interaction blockers, confirmation, cell-based, luminescence, single concentration, set 2; shares compounds with HIF-2a inh; SaOS-2 split-luciferase Mdm2/MdmX complementation; inhibition, % at 8 µM; hit rate 99% among 740; AID 504601, 2011;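 active means mean inhibition of the luminescence signal across two replicates at or above 26 percent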
HIF-2a conf: HIF-2a reporter inhibitor retest, confirmation, luminescence, 786-0 RCC cells; HIF-2a luciferase reporter luminescence, overnight; hit rate 56% among 1,800; shares compounds with HIF-2a inh; inhibition, % at 18.8 µM; AID 651580, 2012;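 active means mean inhibition across four replicates of at least 40 percent at the single tested concentration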
HIF-1a cs: HIF-1a luciferase reporter signal reduction – MiaPaCa-2 cells, single concentration, counter-screen for HIF-2a inhibitor project, confirmation; shares compounds with HIF-2a inh; MiaPaCa-2 HIF-1a luciferase reporter, desferoxamine, overnight; inhibition, % at 18.8 µM; hit rate 72% among 1,800; AID 651589, 2012;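 active means mean inhibition of the reporter signal across four replicates at the single tested dose of 50% or more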
* hit, by the source's call.

CCOc1cccc(C(=O)Nc2cccc(C(C)=O)c2)c1 was read as Peg3 prom inh -98, TWEAK-Fn14 inh -11, CF NFkB inh -2, HIF-2a inh -104, TROY NFkB inh -29 and KKLEB tox 2.
CC(C)(C)c1ccc(C(O)CCCN2CCC(C(O)(c3ccccc3)c3ccccc3)CC2)cc1 (stereo unspecified) was read as Peg3 prom inh 96*, TWEAK-Fn14 inh -26, CF NFkB inh 14, HIF-2a inh 97*, TROY NFkB inh 2, KKLEB tox -15, HIF-2a conf -1 and HIF-1a cs 108*.
`CCn1c(/C=C/Nc2ccccc2)[n+](CC)c2cc(Cl)c(Cl)cc21` gave Peg3 prom inh 104*, TWEAK-Fn14 inh -24, CF NFkB inh 22, HIF-2a inh 68*, TROY NFkB inh 17, KKLEB tox -34, HIF-2a conf -3 and HIF-1a cs 88*.
`O=c1oc(-c2cccs2)nc2ccc(Cl)cc12` gave Peg3 prom inh -22, TWEAK-Fn14 inh 7, CF NFkB inh -8, HIF-2a inh -24, TROY NFkB inh -46 and KKLEB tox 2.
Screening Cc1ccc(Oc2c(C(N)=O)cc([N+](=O)[O-])cc2[N+](=O)[O-])cc1 returned Peg3 prom inh 106*, TWEAK-Fn14 inh 41, CF NFkB inh 85*, HIF-2a inh 94*, TROY NFkB inh -1, KKLEB tox -95*, Mdm2 MdmX conf 102*, HIF-2a conf 74* and HIF-1a cs 102*.
COC(=O)c1cc(=O)n(CCc2ccc(OC)c(OC)c2)c(=Nc2ccc(F)c(Cl)c2)s1 was read as Peg3 prom inh 99*, TWEAK-Fn14 inh 60*, CF NFkB inh 27, HIF-2a inh 75*, TROY NFkB inh 9, KKLEB tox -8, HIF-2a conf 23 and HIF-1a cs 96*.
Screening N/C(=N\c1nc2ccccc2o1)NC(=O)c1ccccc1 returned Peg3 prom inh -201, TWEAK-Fn14 inh -20, CF NFkB inh -35, HIF-2a inh -248, TROY NFkB inh -37 and KKLEB tox 1.
N#CCCN(C(=O)CCl)c1cccc(Cl)c1 was read as Peg3 prom inh 54*, TWEAK-Fn14 inh 49, CF NFkB inh 25, HIF-2a inh 14, TROY NFkB inh 19, KKLEB tox -10 and Mdm2 MdmX conf 101*.
`CN(C)CCNC(=O)c1cc2c(s1)-c1ccc(Cl)cc1SC2` gave Peg3 prom inh 110*, TWEAK-Fn14 inh 105*, CF NFkB inh 47, HIF-2a inh -50, TROY NFkB inh 45, KKLEB tox -45 and Mdm2 MdmX conf 103*.
Screening O=[N+]([O-])c1ccc(O)c(Nc2ncnc3ccccc23)c1 returned Peg3 prom inh -65, TWEAK-Fn14 inh -5, CF NFkB inh 6, HIF-2a inh -134, TROY NFkB inh -18 and KKLEB tox 5.
CC1ON=C(c2ccccn2)N(Cc2ccc3c(c2)OCO3)C1=O (stereo unspecified) was read as Peg3 prom inh 0, TWEAK-Fn14 inh -13, CF NFkB inh 4, HIF-2a inh 8, TROY NFkB inh -1 and KKLEB tox -4.

Screens: PubChem, Sanford-Burnham Center for Chemical Genomics
